Test results published in PubChem BioAssay (NCATS).
Results filed as inconclusive are left out. Entries that show only a call come without a potency. Calls of active or inactive are those of the source. The call rests on the fitted dose curve; in most records, active means well fitted inhibition curve with a large enough effect; inconclusive means small, poorly fitted or top-dose-only effect; inactive means flat fitted curve, though single readings scatter.

assay: Cytometry Cell-Based qHTS for Inhibitors of the mTORC1 Signaling Pathway in MEF cells (AID 2668); settings: mTORC1 pathway readout; series mostly up to 38.3 µM
From the text: NIH Molecular Libraries Probe Production Centers Network [MLPCN]
NIH Chemical Genomics Center [NCGC]
Assay Submitter (PI): Blenis, John; Hoffman, Greg; Harvard University
NCGC Assay Overview: The mammalian target of rapamycin (mTOR) is an intracellular serine/threonine kinase Aberrant regulation of mTOR signaling plays a causative role in a number of human diseases, including cancer, benign tumors such as lymphangioleiomyomatosis (LAM) and Tuberous Sclerosis Complex (TSC), and metabolic diseases such as diabetes and obesity. This project aims to identify inhibitors of ribosomal protein S6 (rpS6) phosphorylation. The phosphorylation of rpS6 is a key event downstream of mTOR activation. The assay uses a phospho-specific antibody of phospho-rpS6 to detect inhibitors of mTOR activation. Mutations in the Tsc1 and Tsc2 genes are the underlying genetic lesions responsible for TSC, causing constitutive activation of the mTORC1 pathway and leading to profound effects on cell metabolism. Aberrant metabolism in cancer has recently received significant attention as a target to develop therapeutic agents in the treatment of cancer.1 As Tsc2-/- cells have lost the ability to respond to energy and growth factor deprivation, these cells are unable to properly down regulate cellular biosynthetic processes in response to metabolic stress, and are thus extremely sensitive to glucose deprivation-induced death.2 A central goal of this project is to explore the unique cell survival and metabolic properties of cells with Tsc1 or Tsc2 by screening for compounds that selectively target the Tsc2-/- MEFs by screening both Tsc2-/- and WT MEF cell lines. We hope to better understand these aspects of TSC physiology in order to exploit them for therapeutic benefit.
NCGC Acumen Assay Protocol:
For quantitative high throughput analysis of mTORC1 signaling, we developed a cell-based assay for immuno-fluorescence based detection of rpS6 phosphorylation on the Acumen Explorer that will be used a platform for the primary small molecule screen. Mouse embryonic fibroblasts (MEFs) are cultured in 1536-well plates using DMEM + 10% FBS. Twenty-four hrs after plating, test compounds (solubilized in DMSO) are delivered and incubated with the cells for 24 hrs at 37 degree Celsius. Following the incubation, media with compound is aspirated and the cells are fixed in 4% paraformaldehyde (PFA) containing PBS + 0.2% TX-100. Next, PFA is aspirated, cells are washed two times with PBS plus 0.2% TX-100 and the cells are blocked for 1 hr at room temperature (blocking buffer: LiCOR Blocking Buffer plus 0.2% TX-100). This is followed by aspiration and staining with Alexa-488 conjugated-phospho-rpS6 Ser235/236 antibody for 2 hours at room temperature (Cell Signaling Technology # 4803, 1:50 dilution in blocking buffer). Cells are washed two times with PBS plus 0.2% TX-100, and stained with 10 uM propidium iodide (PI) for 20-25 minutes for cell number measurement (1:500 dilution of Hoescht staining is also added for IN Cell imaging). The plates are scanned on the Acumen Explorer laser scanning instrument (TTP Labtech) using the 488nm laser for simultaneous excitation of the Alexa-488 and PI. The fluorescence emission from the Alexa-488 conjugated rpS6 phospho-235/236 antibody staining is selected using a […] band pass filter. Fluorescence emission from the PI stain is selected using a 575-640 nm band pass filter. The normalized phospho-S6 staining is calculated as the ratio of the integrated Alexa 488 intensity divided by the integrated PI intensity for the single concentration rapamycin control (7.5 nM) and DMSO columns. […] Inhibition of the pathway is defined based on the normalized phospho-S6 intensity in rapamycin treated cells. […]
Potency means the concentration at half of the fitted maximal effect.

Row | SMILES | Potency
1 | O=C(CCCN1CCC(O)(c2cccc(C(F)(F)F)c2)CC1)c1ccc(F)cc1 | 13.1 µM (active)
2 | O=C(O)CN(CCN(CC(=O)O)CC(=O)O)CCN(CC(=O)O)CC(=O)O | inactive
3 | CCN(CC)CCNC(=O)c1cc(S(C)(=O)=O)ccc1OC | inactive
4 | CC(C)[N+](C)(CCOC(=O)C1c2ccccc2Oc2ccccc21)C(C)C | inactive
5 | C[N+](C)(C)CCOC(=O)CCC(=O)OCC[N+](C)(C)C | inactive
6 | CN(C)C(=O)Oc1ccc[n+](C)c1 | inactive
7 | NC(N)=NC(=O)Cc1c(Cl)cccc1Cl | inactive
8 | CC[N+](C)(C)c1cccc(O)c1 | inactive
9 | C[C@@H](O)[C@H]1C(=O)N2C(C(=O)O)=C(SCCN=CN)C[C@H]12 | inactive
10 | CC(=O)OC(C)C[N+](C)(C)C (stereo not given) | inactive
11 | CC(=O)Nc1nnc(S(N)(=O)=O)s1 | inactive
12 | CCN(CC)CC(=O)Nc1c(C)cccc1C | inactive
13 | CN(C)C/C=C(/c1ccc(Br)cc1)c1cccnc1 | inactive
14 | Cc1scc2c1N(C(=O)CN1CCN(C)CC1)c1ccccc1NC2=O | inactive
15 | O=C1CC2(CCCC2)CC(=O)N1CCCCN1CCN(c2ncccn2)CC1 | inactive
16 | CN1CCN(C2=Nc3ccccc3Oc3ccc(Cl)cc32)CC1 | inactive
17 | CCCCCN(CCCCC)C(=O)C(CCC(=O)O)NC(=O)c1ccc(Cl)c(Cl)c1 (stereo not given) | inactive
18 | CCN1CCc2nc(N)oc2CC1 | inactive
19 | CCCCNc1c(C(=O)OCC)c(C)nc2c1cnn2CC | inactive
20 | FC(F)(F)c1ccccc1-n1ccnc1 | inactive

Row | SMILES | Potency
21 | COC(=O)[C@H]1[C@H]2C[C@@H]3c4[nH]c5cc(OC)ccc5c4CCN3C[C@H]2C[C@@H](OC(=O)c2cc(OC)c(OC)c(OC)c2)[C@@H]1OC | inactive
22 | CNCCC(Oc1ccccc1OC)c1ccccc1 (stereo not given) | inactive
23 | Cc1nc2ccccn2c(=O)c1CCN1CCC(C(=O)c2ccc(F)cc2)CC1 | inactive
24 | NC(=O)c1ncn([C@@H]2O[C@H](CO)[C@@H](O)[C@H]2O)c1O | inactive
25 | c1cc(CN2CCCCC2)cc(OCCCNc2nc3ccccc3s2)c1 | 16.5 µM (active)
26 | Nc1c2c(nc3ccccc13)CCCC2O (stereo not given) | inactive
27 | CO[C@@]1(NC(=O)CSCC#N)C(=O)N2C(C(=O)O)=C(CSc3nnnn3C)CS[C@@H]21 | inactive
28 | CC(=O)Oc1cc(C(C)C)c(OCCN(C)C)cc1C | inactive
29 | CN1CCN(CC(=O)N2c3ccccc3C(=O)Nc3cccnc32)CC1 | inactive
30 | CN(C)CC/C=C1\c2ccccc2COc2ccccc21 | inactive
31 | Brc1c(NC2=NCCN2)ccc2nccnc12 | inactive
32 | Fc1ccc(C(c2ccc(F)cc2)N2CCN(C/C=C/c3ccccc3)CC2)cc1 | inactive
33 | CN(C(=O)CCCOc1ccc2[nH]c(=O)ccc2c1)C1CCCCC1 | inactive
34 | CCN1CCC[C@H]1CNC(=O)c1c(O)c(Cl)cc(Cl)c1OC | inactive
35 | COc1cc2c(cc1OC)-c1cc(=Nc3c(C)cc(C)cc3C)n(C)c(=O)n1CC2 | inactive
36 | Cc1ccc(=O)n(-c2ccccc2)c1 | inactive
37 | CN/C(=C\[N+](=O)[O-])NCCSCc1ccc(CN(C)C)o1 | inactive
38 | NC(=O)N1c2ccccc2C=Cc2ccccc21 | inactive
39 | NC(Cc1ccc(Cl)cc1)C(=O)O (stereo not given) | inactive
40 | CCn1ccnc1CC1COc2ccccc2O1 (stereo not given) | inactive
